Most compounds without a hit are left out; they make up all but 2.2% or so of the library.
M1 ag parental: counter-screen for M1 agonists: effect in parental CHO-K1 cells; Fluo-8 calcium fluorescence; scaled to maximal ATP response, vehicle zero; activation, % at 3 µM; 0.48% of 360,000 active; in the data active = activation above about 15%;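 note: untransfected CHO-K1 host cells lacking M1 receptor as counterscreen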
CHO-K1 Ca PAM: counter-screen for M1 PAMs: effect in parental CHO-K1 cells. 0.02% of 360,000 active. ATP EC20, Fluo-8 calcium fluorescence; 0% at ATP EC20, 100% at ATP max. AID 602247. activation, % at 3 µM;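 active = activation above the run cutoff, the mean activation of all test compounds plus 3 SD, cut at about 40% in these data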;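 note: peak over basal fluorescence ratio in a 140 s read after ATP addition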
NTR1 ag: activates human neurotensin receptor 1. P30989. NTR1-U2OS beta-arrestin-GFP spot imaging, agonist mode. activation, % at 20 µM. 0.17% of 330,000 active;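 active = activation at or above 40% of the spot to cytoplasm intensity ratio, with at least 20 cells analyzed; inconclusive = wells under 20 cells, flagged as cytotoxic or low count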;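 note: 0% = DMSO without peptide and 100% = 100 nM NTR1 peptide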
Target sequence (P30989 whole entry, looked up): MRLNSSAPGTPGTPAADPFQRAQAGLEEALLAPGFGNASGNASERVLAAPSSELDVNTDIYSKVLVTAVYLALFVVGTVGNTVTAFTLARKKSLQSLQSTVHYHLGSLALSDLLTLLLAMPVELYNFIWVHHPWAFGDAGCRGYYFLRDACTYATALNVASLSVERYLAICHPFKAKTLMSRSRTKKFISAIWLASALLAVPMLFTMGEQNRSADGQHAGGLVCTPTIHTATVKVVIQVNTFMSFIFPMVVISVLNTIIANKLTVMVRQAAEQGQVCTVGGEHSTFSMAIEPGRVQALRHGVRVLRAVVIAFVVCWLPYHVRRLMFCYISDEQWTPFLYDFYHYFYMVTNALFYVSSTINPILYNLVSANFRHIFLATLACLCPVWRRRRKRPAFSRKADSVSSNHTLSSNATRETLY
CHO-K1 Ca antag: counter-screen for M1 antagonists: effect in parental CHO-K1 cells | ATP-induced calcium, Fluo-8 fluorescence | inhibition, % at 3 µM | 0.6% of 360,000 active | AID 602250;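 active = inhibition above a per-plate cutoff, the plate's mean sample inhibition plus 3 SD, cut at about 24% in these data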;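 note: 0% = DMSO plus EC80 ATP and 100% = DMSO alone without ATP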
ANO1 block: blocks the mouse calcium-activated chloride channel TMEM16A; normalized B-score (activity score, 25-100; higher = stronger inhibition) at 10 µM; HEK293 TMEM16A/YFP iodide influx fluorescence, ionomycin; 1.2% of 310,000 active; Q8BHY3;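 active = ratio plate-corrected score three or more library SD toward inhibition, starting fluorescence score within five deviations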;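 note: score derived from kinetic fluorescence span divided by baseline fluorescence per well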
TMEM16A act: activators or potentiators of mouse TMEM16A chloride channel. Q8BHY3. HEK293 TMEM16A/YFP-H148Q/I152L, iodide quench fluorescence; hits give low values. B-score at 10 µM. 0.3% of 340,000 active. AID 623877;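 active = fluorescence-ratio B-score plate-corrected deviation score at least 3 library SD below zero, with starting fluorescence score within 5 deviations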;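 note: channel opened by trigger with iodide after compound preincubation; score built on the fluorescence ratio of max minus min over baseline; more negative score means more quench and so TMEM16A activation or potentiation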
NTR1 ag conf: confirmation of agonists of human NTR1 | shares compounds with NTR1 ag | NTR1-U2OS beta-arrestin-GFP translocation imaging | activation, % at 20 µM | 38% of 480 active;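 active = mean activation at 20 µM of at least 40%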;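 note: 0% = DMSO without peptide and 100% = 100 nM NTR1 peptide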
Active calls of the source: *; i = inactive; ? = inconclusive; nt = not tested or not shown.

SMILES | M1 ag parental | CHO-K1 Ca PAM | NTR1 ag | CHO-K1 Ca antag | ANO1 block | TMEM16A act | NTR1 ag conf
Cc1cc(C)n(-c2nc(Nc3ccccc3C(F)(F)F)nc(-n3nc(C)cc3C)n2)n1 | 19.1* | -0.5 | 57.0* | 5.3 | i | i | 43.3*
CC(=O)Nc1ccc(NC(=O)Cn2c(=O)n(-c3ccc(C)cc3)c(=O)c3oc4ccccc4c32)cc1 | 0.0 | 7.0 | 0.6 | -3.5 | i | i | nt
Oc1ccc(C[C@@H]2CNCCN2CCc2cc(C(F)(F)F)cc(C(F)(F)F)c2)cc1 | 2.2 | 6.9 | 7.4 | -6.3 | i | i | nt
COc1ccc([C@@H]2CC=C(C(=O)O)[C@H](c3ccccc3)N2S(=O)(=O)c2ccccc2C)cc1 | 0.6 | -4.0 | -2.8 | -7.0 | i | i | nt
Cc1ccc(O)c(-c2cc(-c3cccc(Br)c3)n[nH]2)c1 | -0.1 | -8.4 | 54.5* | 5.3 | i | i | 21.5
CC1=NOC(=O)/C1=C\c1ccc(-c2cc(Cl)ccc2Cl)o1 | 0.4 | -1.5 | 44.1* | 4.0 | i | -5.4* | 65.2*
COc1ccccc1CCn1cnc(Cc2ccccc2)c1C(C)C | 7.8 | -1.8 | nt | -10.8 | nt | nt | nt
O=C(NC(=S)Nc1nc2c(s1)CSc1ccccc1-2)c1ccccc1 | 0.9 | 16.8 | 61.5* | -8.6 | i | i | 1.4
CCS(=O)(=O)c1ncc(Cl)c(C(=O)Nc2ccc(C)cc2)n1 | -0.7 | 2.7 | 1.0 | 7.8 | i | i | nt
CCCS(=O)(=O)NC(=O)C1(C)CCN(C(=O)c2ccccc2F)C1 (stereo not given) | 0.3 | 21.5 | nt | -7.9 | nt | nt | nt
CC1=C(C(=O)N(C)C)CC(CC(=O)NCC2CCCCC2)C(=O)N1CCC1=CCCCC1 (stereo not given) | 1.0 | 0.5 | nt | 21.2 | nt | nt | nt
COc1cc(/C=C2\C(=O)ON=C2c2ccc(Cl)cc2)ccc1O | nt | nt | 48.6* | nt | i | -5.92* | 80.8*
OC(c1cccnc1)c1nc(-c2ccc3c(c2)OCO3)cs1 (stereo not given) | 1.9 | 13.5 | nt | -4.8 | nt | nt | nt
CCCNC(=O)C1(C)CCCN(C(=O)/C=C/c2ccccc2)C1 (stereo not given) | 0.0 | 10.1 | nt | -7.7 | nt | nt | nt
O=C(Nc1ccc(S(=O)(=O)NC2=NCCCCC2)cc1)c1cccc(OC(F)F)c1 | 0.7 | -7.0 | nt | 0.2 | nt | nt | nt
CC1(c2ccccc2)CC(C)(C)n2c(O)c(C3=NC(=S)NC3=O)c3cccc1c32 (stereo not given) | 0.6 | 23.0 | 42.5* | -12.0 | i | i | 27.4
CC(C)C[C@H](NC(=O)c1[nH]cnc1C(=O)N[C@@H](C)c1ccccc1)C(=O)OCc1ccccc1 | 1.3 | 10.9 | 41.5* | -13.2 | i | i | 62.6*
O=S1(=O)N[C@H](Cc2ccccc2)COc2cccc(N3CCN(Cc4ccccc4F)CC3)c21 | 3.2 | 11.6 | nt | -15.0 | nt | nt | nt
Cc1ccc(NC(=O)CSc2nnc(-c3cccnc3)o2)c(C)c1 | -0.2 | 1.7 | -1.4 | 19.8 | i | i | nt
Nc1nc(N)c2[nH]c(=S)[nH]c2n1 | 0.5 | -11.6 | nt | 9.1 | nt | i | nt
Cc1cc(N2CCOCC2)ccc1/C=C\[N+](=O)[O-] | 10.4 | 14.5 | 40.5* | 10.2 | i | i | 77.5*
COC(=O)c1ccc2nc(Nc3nc4ccc(F)cc4s3)sc2c1 | -0.3 | 7.1 | nt | 0.9 | i | i | nt
O=C(Nc1cc(S(=O)(=O)N2CCOCC2)ccc1Cl)c1ccncc1 | 0.3 | 16.7 | -0.5 | -9.4 | nt | i | nt
O=C(Nc1cccc(S(=O)(=O)N2CCCCC2)c1)c1ccc2c(=O)n3c(nc2c1)CCCCC3 | 10.3 | 7.8 | 42.7* | -6.2 | i | i | 26.0
COc1cc(N/N=C(\C)c2ccc(O)c(C)c2)nc(-c2ccccc2)n1 | 0.3 | -11.0 | 53.2* | 1.1 | i | i | 19.9
SMILES | M1 ag parental | CHO-K1 Ca PAM | NTR1 ag | CHO-K1 Ca antag | ANO1 block | TMEM16A act | NTR1 ag conf
COc1ccc(OC)c(S(=O)(=O)N2CCCC(C(=O)NC3CC3)C2)c1 (stereo not given) | -0.3 | -19.4 | nt | 2.9 | nt | nt | nt
O=Cc1ccc(Sc2nnc(-c3ccccc3)o2)c([N+](=O)[O-])c1 | -0.2 | -5.3 | ? | 13.5 | i | i | 7.6
COc1ccc(C(=O)N2CCC(C)(C(=O)O)C2)c(OC)c1 (stereo not given) | -0.2 | 8.2 | nt | -5.4 | nt | nt | nt
C#CCOCCOCCOCCNc1nc(N2CCN(C(=O)CCCCCCCCCCNC(=O)Cn3cc(C[C@@H](C)O)nn3)CC2)nc(N2CCN(C(=O)CCCCCCCCCCNC(=O)[C@H](CCCCN)n3cc(CCCC(=O)O)nn3)CC2)n1 | 7.8 | 9.6 | 1.6 | -1.7 | i | i | nt
CSc1ccc(OC2(C)CCN(Cc3ccc(C(C)C)cc3)C2)cc1 (stereo not given) | 0.9 | 12.4 | nt | -4.3 | nt | nt | nt
CN1CCCC(C)(C(=O)Nc2ccc3scnc3c2)C1 (stereo not given) | 0.6 | 8.1 | nt | -5.5 | nt | nt | nt
COc1ccc(S(=O)(=O)NCC(=O)N(CC(=O)NCc2ccccc2)Cc2ccco2)cc1 | 1.4 | -8.9 | -0.2 | -5.0 | i | i | nt
N=c1c(-c2nc3ccccc3[nH]2)cc(C(=O)c2cccs2)nn1-c1ccccc1 | 3.5 | 7.5 | 51.7* | 2.9 | i | i | -1.3
CCOc1cc(/C=C\[N+](=O)[O-])ccc1OCC(=O)Nc1ccccc1C | 0.6 | 11.0 | 44.7* | -2.0 | i | i | 50.9*
O=C(CCS(=O)(=O)c1ccccc1)Nc1cccc(-c2nc3ccccc3s2)c1 | 7.3 | 4.1 | 48.6* | 5.6 | i | i | 15.1
COC(=O)C1(CC2CC(c3ccncc3)=NO2)CCN(C(=O)OC(C)(C)C)CC1 (stereo not given) | 3.1 | -13.0 | -3.7 | -8.1 | i | i | nt
C=CCn1c(=NC(=O)c2cccc(N3C(=O)CCC3=O)c2)sc2cccc(OC)c21 | 5.5 | 5.1 | 46.6* | 0.0 | i | i | 53.9*
O=C(Nc1ccc(-c2noc(CCc3ccccc3)n2)cc1)c1cccnc1 | 6.5 | 0.9 | 66.7* | 19.9 | i | i | 14.5
Cc1ccc(NC(=O)CCC(=O)NN=Cc2ccc(C)o2)c(C)c1 | 0.6 | 21.0 | nt | -12.5 | nt | nt | nt
O=C1c2ccccc2C(=O)N1CN(C(=O)COc1ccccc1)c1ccccc1 | 2.8 | 16.2 | 1.4 | -30.7 | i | i | nt
CC(=O)Nc1cccc(C(=O)/C=C/c2ccc(Br)cc2)c1 | 4.9 | 27.4 | 47.6* | -11.9 | i | i | 72.6*
COc1ccc(OC)c(NC(=O)COC(=O)c2c3c(nc4ccccc24)CCCC3)c1 | 4.4 | -2.3 | 40.7* | -13.6 | i | i | 29.5
COCCOC(=O)CSc1ncccc1-c1nc2cc(C)c(C)cc2[nH]1 | 0.6 | 13.7 | 0.9 | -3.8 | i | i | nt
COC(=O)CSc1nc(N)c2c3c(sc2n1)C(c1ccccc1)SC(c1ccccc1)C3 (stereo not given) | 2.0 | 21.9 | 49.9* | -6.0 | i | i | 32.2
